In PubChem BioAssay (NCI):
This is part of a sample that, as a whole, favours compounds with a hit. Of some 83,000 tested, about 20% had one in any assay.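 Testing used 96-well plates and a 48-hour single-concentration exposure. Example: -40 means 40% of the starting cells died.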 Unmarked numbers belong to inactive results. Active and inactive are the calls of the source.

What follows are compounds tested on NCI-H226 lung (assay: NCI-60 one-dose screen, 48 h (100 = growth as untreated, 0 = no growth, -100 = all killed)). Conditions: 10 µM unless noted.
Procedure: Growth inhibition of the NCI-H226 human Non-Small Cell Lung tumor cell line is measured as a screen for anti-cancer activity. Cells are grown in 96 well plates and exposed to the test compound for 48 hours. Compounds are tested at a single concentration, which is 10^-5 M for most compounds. The reported endpoint is percent growth (GI% or GIPRCNT), where numbers from 0 - 100% represent growth inhibition, and numbers from -100% - 0 represent cell death. For example, a value of 40 represents 60% growth inhibition. A value of 0 means no net growth occurred over the course of the experiment. A value of -40 indicates 40% of cells at the beginning of the experiment died by the end of the experiment. A value of -100 means all cells are dead at the end of the experiment.
NCI-60 Human Tumor Cell Lines Screen was performed using the standard one-dose NCI protocol, which is described in more detail at https://dtp.cancer.gov/discovery_development/nci-60/default.htm.
Compounds with GIPRCNT values below 10 were considered active. Activity score was based on GIPRCNT using the following formula: […]
Score is 0 for GIPRCNT values of 100 or above, 50 for GIPRCNT values of 0, and 100 for GIPRCNT values of -100.

| SMILES | growth |
| --- | --- |
| CCN1C(=O)N(CC)C2SC(N/N=C/c3ccc(OC)cc3)=NC21 (stereo not given) | 51.2% |
| O=C1/C(=C/c2ccc([N+](=O)[O-])cc2)SC(=Nc2ccccc2)N1Nc1ccccc1 | 85.1% |
| Cc1cc2nc(C(Cl)Cl)nc(-c3ccco3)n2n1 | 95.6% |
| COc1ccc(/C=C/C(=O)c2nnn(-c3ccc(C(=O)O)cc3)c2C)cc1OC | 100% |
| COc1cc(C2=NN(C(C)=O)C(c3ccc(N4CCOCC4)cc3)C2)cc(OC)c1OC (stereo not given) | 96.5% |
| O=S(=O)(Nc1ccc(-c2nc(-c3cccc(O)c3)c(-c3ccnc(Br)c3)[nH]2)cc1)c1ccccc1 | 40.1% |
| Cc1nc(-c2cc3ccccc3c(N3CCN(C)CC3)n2)cs1 | 101% |
| C/C=C/C=C1\C[C@H]2CO[C@H](O2)C1=O | 94.9% |
| O=C1[C@@H]2Cc3c([nH]c4ccccc34)[C@H](c3c(Cl)cccc3Cl)N2C(=O)CN1C1CCN(Cc2c(F)cccc2F)CC1 | 78.7% |
| CCC(=O)Nc1ccc(-c2nc(-c3cccc(O)c3)c(-c3ccnc(Br)c3)[nH]2)cc1 | 74.2% |
| COc1ccc(NC2=C(Cl)C(=O)C(C)=C(C)C2=O)cc1 | 99% |
| CN1CCN(Cc2ccc(NC(=O)c3cncc(C#Cc4cnc5ccc(NC6CCOCC6)nn45)c3)cc2C(F)(F)F)CC1 | -53.1% (active) |
| CC(=O)Nc1ccc(C)c(Nc2cc(-c3ccc(-n4cccn4)cc3)[nH]n2)c1 | 57.9% |
| CC1COc2c(N3CCN(C)CC3)c(F)cc3c(=O)c(C(=O)N/N=C/c4cc[nH]c4)cn1c23 (stereo not given) | 50% |
| CCn1c2ccc(/C=N/OCCCN(C)C)cc2c2cc(/C=N/OCCCN(C)C)ccc21 | 79.7% |
| Clc1ccc(-c2nc3ccc(/C(=N\N=C\c4ccccc4)c4ccccc4)cc3[nH]2)cc1 | 82.4% |
| Cc1cccc(NC(c2cc3cccc4ccc5cccc2c5c43)c2nnnn2C(C)(C)C)c1C (stereo not given) | 31.9% |
| COc1ccc(C(=O)c2c(N)c(C#N)cn2-c2cccc(OC)c2)cc1 | 63.5% |
| COc1ccc(C2C(C#N)=C(N)Oc3c2sc2ccc(C)cc32)cc1 (stereo not given) | 34.9% |
| COc1cc(-c2noc(C[C@@H](NC(=O)OCc3ccccc3)C(C)C)n2)cc(OC)c1OC | 101% |

| SMILES | growth |
| --- | --- |
| CS(=O)(=O)c1nccc(-c2c(-c3ccc(F)c(OCCc4ccccc4)c3)nc3sccn23)n1 | 89.2% |
| CC1OC(O[C@@H]2C(O)C(CO)OC(O[C@H]3COC(O[C@H]4CC[C@]5(C)[C@H]6CC[C@]78OC[C@@]9(CC[C@](C)(C=O)C[C@H]97)[C@H](O)C[C@@]8(C)[C@]6(C)CC[C@H]5C4(C)C)[C@@H](OC4OC(CO)[C@@H](O)[C@@H](O)[C@@H]4O)[C@@H]3O)[C@H]2OC2OC[C@@H](O)[C@@H](O)[C@@H]2O)[C@@H](O)[C@@H](O)[C@H]1O (stereo not given in full) | -47.5% (active) |
| O=C1c2c(c3c4cccnc4[nH]c3c3ccc4ccccc4c23)C(=O)N1CCN1CCNCC1 | 89.4% |
| CCNC(=O)Oc1ccc(/C(=C(/C)c2ccccc2)c2ccc(OCCN3CCCC3)cc2)cc1 | 96.6% |
| COc1cc(/C=N/Nc2ccnc3cc(Cl)ccc23)cc(OC)c1O | 96.2% |
| Cc1nn(-c2ccc(Br)cc2)c2nc(CCl)[nH]c(=O)c12 | 102% |
| Cn1nc(Nc2ccccc2)c(C(=O)NN)c1N | 92.5% |
| Nc1n[nH]c2cccc(C#Cc3cccc(NC(=O)c4cccc(OC(F)(F)F)c4)c3)c12 | 46.8% |
| COC[C@]12CC[C@@H](C)[C@H](C)[C@H]1C1=CC[C@@H]3[C@@]4(C)CCCNC(C)(C)[C@@H]4CC[C@@]3(C)[C@]1(C)CC2 | 58% |
| CCCC(=O)NC(c1cccnc1)c1cc(Cl)c2cccnc2c1O (stereo not given) | 48.9% |
| O=C(/C=C/c1cccc(O)c1)c1ccc(O)cc1 | 103% |
| C=CCn1c(SCC(=O)Nc2ccc(OC)cc2)nnc1-c1ccc(Cl)cc1 | 88.8% |
| O=S(=O)(Nc1ccc2c(c1)OC(F)(F)O2)c1ccc(-c2cnc(C3CC3)o2)cc1 | 60.8% |
| COc1ccc(Cn2cc3c(c2-c2cc(OC)c(OC)c(OC)c2)CCCc2cnoc2-3)cc1N | 66.9% |
| CCCCCCCCCC[C@@H](C)[C@@H]1CC(=O)N[C@H]([C@@H](C)O)C(=O)N[C@@H](C)C(=O)N[C@H](C)C(=O)N[C@@H](CCC(N)=O)C(=O)N[C@H](Cc2ccc(O)cc2)C(=O)N[C@@H](C(C)CC)C(=O)O1 (stereo not given in full) | 42.1% |
| Oc1ccc(CSc2nnc(-c3ccccc3)n2-c2ccccc2)c2cccnc12 | 19.8% |
| Cc1nn(-c2ccccc2)cc1/C=N/Nc1nc(Nc2ccccc2)nc(Nc2ccc(S(N)(=O)=O)cc2)n1 | -59.2% (active) |
| Cc1cc(O)c(=O)cc2c1C[C@H]1CC(C)(C)/C=C/C[C@]3(C)Oc4cc(=O)c(O)cc(C)c4C[C@H]3C[C@H](O)[C@@]1(C)O2 | 14.7% |
| Cc1ccccc1NC1CC(=O)N(c2ccc(Cl)cc2Cl)C1=O (stereo not given) | 108% |
| COc1cc(NC2=C(Cl)C(=O)c3nc(C)ccc3C2=O)cc(OC)c1 | 68.6% |
